According to PubChem BioAssay (NCATS):
Inconclusive results are not listed. The source made the active and inactive calls. Unless noted, calls follow the shape of the dose curve; as a rule, active = well fitted curve in the direction sought with a large enough effect; inconclusive = small, poorly fitted or top-dose-only effect, or another doubt; inactive = no such curve, though single readings can be large; an effect the other way counts as inactive or inconclusive. Numbered stars: 1 amine (or outer) side, 2 acyl side, 3 side chain; on linkers, the order of the positions; unused ones are H or OH. Bridge positions count the residues as written; N and C are the ends. Square brackets hold non-standard residues; d marks the D form. Peptide text beside a SMILES is read from it. * marks the point of attachment. ξ: configuration not given here. ΔAla(Z-3-ureido) = NC(=O)N/C=C(\N)C(=O)O; X1 = NC1=NCCC(C(N[*:1])C(=O)[*:2])N1; ξβ3hOrn = NCCCC(N)CC(=O)*; Dap = NC[CH](N)C(=O)O

How the values were obtained:
[1] = biological target: Ubiquitin carboxyl-terminal hydrolase 1 (Homo sapiens) (UniProt O94782); assay: Inhibitors of USP1/UAF1: Pilot qHTS (AID 504865);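 also: rhodamine fluorescence freed from ubiquitin-rhodamine substrate followed over time; top concentration of the series differs between compounds; % is scaled to controls: 0 for no effect and ±100 for the full control effect; nearly all actives have a fitted effect of over 35% in size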
Sequence of Ubiquitin carboxyl-terminal hydrolase 1 (Homo sapiens) (O94782 whole entry, looked up): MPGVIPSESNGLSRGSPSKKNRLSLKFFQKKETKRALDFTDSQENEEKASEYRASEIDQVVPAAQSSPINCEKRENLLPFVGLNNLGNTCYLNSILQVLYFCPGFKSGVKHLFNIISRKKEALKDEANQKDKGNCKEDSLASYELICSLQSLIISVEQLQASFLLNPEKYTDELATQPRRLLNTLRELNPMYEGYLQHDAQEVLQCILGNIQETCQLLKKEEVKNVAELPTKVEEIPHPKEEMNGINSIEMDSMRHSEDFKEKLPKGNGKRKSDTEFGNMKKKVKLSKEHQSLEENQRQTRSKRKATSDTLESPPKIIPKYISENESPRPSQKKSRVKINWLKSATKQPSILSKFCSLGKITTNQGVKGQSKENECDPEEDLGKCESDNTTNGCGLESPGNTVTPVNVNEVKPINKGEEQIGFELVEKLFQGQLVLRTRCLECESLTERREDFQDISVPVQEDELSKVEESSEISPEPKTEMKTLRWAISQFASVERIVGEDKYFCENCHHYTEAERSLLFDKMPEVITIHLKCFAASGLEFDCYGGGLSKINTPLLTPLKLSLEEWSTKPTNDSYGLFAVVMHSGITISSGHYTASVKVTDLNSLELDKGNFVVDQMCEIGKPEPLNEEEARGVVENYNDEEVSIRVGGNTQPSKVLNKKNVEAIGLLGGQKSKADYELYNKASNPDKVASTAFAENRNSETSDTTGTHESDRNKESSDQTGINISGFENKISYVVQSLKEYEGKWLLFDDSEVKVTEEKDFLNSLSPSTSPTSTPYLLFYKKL
In short: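 Enzyme-free wells gave the negative control, while test wells held 1nM USP1/UAF1 preincubated with compound for 15 min at room temperature. Ub-Rho at 150nM final started the reaction, and fluorescence at 480/540 nm was recorded kinetically.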

[2] = biological target: Luciferin 4-monooxygenase (Photinus pyralis) (UniProt P08659); assay: Biochemical firefly luciferase enzyme assay for NPC (AID 624030);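 also: purified P. pyralis luciferase at 10 nM with luciferin and ATP substrate; 0% = DMSO and -100% = full luciferase inhibition by PTC124 control; nearly all actives have a fitted effect of over 70% in size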
Sequence of Luciferin 4-monooxygenase (Photinus pyralis) (P08659 whole entry, looked up): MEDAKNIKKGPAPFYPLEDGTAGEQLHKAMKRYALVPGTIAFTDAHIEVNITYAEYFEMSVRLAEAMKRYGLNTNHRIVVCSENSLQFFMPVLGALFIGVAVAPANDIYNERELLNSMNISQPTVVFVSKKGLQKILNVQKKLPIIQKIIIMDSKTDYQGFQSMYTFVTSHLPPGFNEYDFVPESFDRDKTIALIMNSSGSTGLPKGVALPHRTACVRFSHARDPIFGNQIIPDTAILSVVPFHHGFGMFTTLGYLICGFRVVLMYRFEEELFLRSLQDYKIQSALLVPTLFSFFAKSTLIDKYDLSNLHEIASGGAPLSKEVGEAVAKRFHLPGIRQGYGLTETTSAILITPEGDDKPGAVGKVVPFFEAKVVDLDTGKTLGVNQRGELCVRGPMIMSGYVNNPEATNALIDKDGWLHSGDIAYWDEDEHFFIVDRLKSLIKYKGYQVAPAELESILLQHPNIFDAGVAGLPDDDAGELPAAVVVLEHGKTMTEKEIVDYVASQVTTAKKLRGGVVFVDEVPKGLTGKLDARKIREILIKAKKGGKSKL
In short: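 Purified P. pyralis luciferase at 10 nM in 50 mM Tris Acetate (final), luminescence read within 5 minutes of enzyme addition to compounds. Activity normalised to PTC124 versus DMSO; concentration-response curves classed by r2, magnitude and activity.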

[3] = S16 Schwann cell viability assay (CellTiter-Glo assay) (AID 624031);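 also: cellular ATP luminescence as a viability measure; plate controls were DMSO-treated cells for no effect and cell-free wells for full effect; nearly all actives have a fitted effect of over 70% in size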
In short: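 Untransfected S16 rat Schwann cells; compound 24 h, 37 °C/5% CO2; CellTiter-Glo ATP luminescence. % activity vs no-cell wells and DMSO controls (0%); concentration-effect curves classed by r2, response magnitude, activity.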

[4] = S16 Schwann cell PMP22 intronic element beta-lactamase assay (AID 624044; calls by dose curve;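 also: 0% = DMSO and -100% = potassium clavulanate positive control; nearly all actives have a fitted effect of over 15% in size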)
In short: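 Beta-lactamase reporter under a PMP22 intronic regulatory element in stable S16 rat Schwann cells; 24 h compound exposure. 460 nm blue signal normalized between DMSO (0%) and potassium clavulanate, with 535 nm FRET tracking viability; curves classed by r2 and response.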

[5] = qHTS profiling for inhibitors of Plasmodium falciparum proliferation (AID 504749);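 also: 0% = DMSO vehicle and full inhibition = artemisinin control; nearly all actives have a fitted effect of over 60% in size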; conditions: P. falciparum in erythrocytes, SYBR Green DNA, 72 h, at 28.7 µM (top of the series)
In short: (§1)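 SYBR Green fluorescence (ex 485 nm, em 535 nm) reports parasite DNA after 72 h compound exposure of infected red cells at 0.3% parasitemia, 2.5% hematocrit; signal normalized to 0.29 uM artemisinin and vehicle wells.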

[6] = tested on: 3D7; assay: as above; conditions: P. falciparum in erythrocytes, SYBR Green DNA, 72 h; series mostly up to 28.7 µM
In short: as §1

[7] = tested on: 7G8; assay: as above; conditions: P. falciparum in erythrocytes, SYBR Green DNA, 72 h; series mostly up to 28.7 µM
In short: as §1

[8] = tested on: AA1029; assay: as above; conditions: P. falciparum in erythrocytes, SYBR Green DNA, 72 h; series mostly up to 28.7 µM
In short: as §1

[9] = tested on: AS120; assay: as above; conditions: P. falciparum in erythrocytes, SYBR Green DNA, 72 h; series mostly up to 28.7 µM
In short: as §1

[10] = tested on: ATS189; assay: as above; conditions: P. falciparum in erythrocytes, SYBR Green DNA, 72 h; series mostly up to 28.7 µM
In short: as §1

[11] = tested on: ATS95; assay: as above; conditions: P. falciparum in erythrocytes, SYBR Green DNA, 72 h; series mostly up to 28.7 µM
In short: as §1

[12] = tested on: C2A; assay: as above; conditions: P. falciparum in erythrocytes, SYBR Green DNA, 72 h; series mostly up to 28.7 µM
In short: as §1

[13] = tested on: CP185; assay: as above; conditions: P. falciparum in erythrocytes, SYBR Green DNA, 72 h; series mostly up to 28.7 µM
In short: as §1

[14] = tested on: CP191; assay: as above; conditions: P. falciparum in erythrocytes, SYBR Green DNA, 72 h; series mostly up to 28.7 µM
In short: as §1

[15] = tested on: CP192; assay: as above; conditions: P. falciparum in erythrocytes, SYBR Green DNA, 72 h; series mostly up to 28.7 µM
In short: as §1

[16] = tested on: CP194; assay: as above; conditions: P. falciparum in erythrocytes, SYBR Green DNA, 72 h; series mostly up to 28.7 µM
In short: as §1

[17] = tested on: CP201; assay: as above; conditions: P. falciparum in erythrocytes, SYBR Green DNA, 72 h; series mostly up to 28.7 µM
In short: as §1

[18] = tested on: CP203; assay: as above; conditions: P. falciparum in erythrocytes, SYBR Green DNA, 72 h; series mostly up to 28.7 µM
In short: as §1

[19] = tested on: CP211; assay: as above; conditions: P. falciparum in erythrocytes, SYBR Green DNA, 72 h; series mostly up to 28.7 µM
In short: as §1

[20] = tested on: CP215; assay: as above; conditions: P. falciparum in erythrocytes, SYBR Green DNA, 72 h; series mostly up to 28.7 µM
In short: as §1

[21] = tested on: CP217; assay: as above; conditions: P. falciparum in erythrocytes, SYBR Green DNA, 72 h; series mostly up to 28.7 µM
In short: as §1

[22] = tested on: CP237; assay: as above; conditions: P. falciparum in erythrocytes, SYBR Green DNA, 72 h; series mostly up to 28.7 µM
In short: as §1

[23] = tested on: CP238; assay: as above; conditions: P. falciparum in erythrocytes, SYBR Green DNA, 72 h; series mostly up to 28.7 µM
In short: as §1

[24] = tested on: CP247; assay: as above; conditions: P. falciparum in erythrocytes, SYBR Green DNA, 72 h; series mostly up to 28.7 µM
In short: as §1

[25] = tested on: CP250; assay: as above; conditions: P. falciparum in erythrocytes, SYBR Green DNA, 72 h; series mostly up to 28.7 µM
In short: as §1

[26] = tested on: CP252; assay: as above; conditions: P. falciparum in erythrocytes, SYBR Green DNA, 72 h; series mostly up to 28.7 µM
In short: as §1

[27] = tested on: CP256; assay: as above; conditions: P. falciparum in erythrocytes, SYBR Green DNA, 72 h; series mostly up to 28.7 µM
In short: as §1

[28] = tested on: CP260; assay: as above; conditions: P. falciparum in erythrocytes, SYBR Green DNA, 72 h; series mostly up to 28.7 µM
In short: as §1

[29] = tested on: CP262; assay: as above; conditions: P. falciparum in erythrocytes, SYBR Green DNA, 72 h; series mostly up to 28.7 µM
In short: as §1

[30] = tested on: CP265; assay: as above; conditions: P. falciparum in erythrocytes, SYBR Green DNA, 72 h; series mostly up to 28.7 µM
In short: as §1

[31] = tested on: CP266; assay: as above; conditions: P. falciparum in erythrocytes, SYBR Green DNA, 72 h; series mostly up to 28.7 µM
In short: as §1

NCCCC(N)CC(=O)NCC1NC(=O)C(CO)NC(=O)C(N)CNC(=O)C(C2CCN=C(N)N2)NC(=O)/C(=C/NC(N)=O)NC1=O (stereo not drawn) (H-[Dap]S[Dap](ξβ3hOrn)[ΔAla(Z-3-ureido)][X1]; lactam 1-C; configuration not given here)
inactive: Potency [1] | Potency [2] | Potency [3] | Potency [4] | activity, negative = inhibition ([5]; parasite line A) 10.1% | activity, negative = inhibition ([5]; parasite line B) 0.112% | Potency [6] | Potency [7] | Potency [8] | Potency [9] | Potency [10] | Potency [11] | Potency [12] | Potency [13] | Potency [14] | Potency [15] | Potency [16] | Potency [17] | Potency [18] | Potency [19] | Potency [20] | Potency [21] | Potency [22] | Potency [23] | Potency [24] | Potency [25] | Potency [26] | Potency [27] | Potency [28] | Potency [29] | Potency [30] | Potency [31]
